# In the supplement of paper PMC12340641:
# Tested on: HEK293FT dCK*-only
# Assay: relative growth in counter assay (no AraC = 100%, AraC + DMSO = 0%); higher = more growth rescue independent of IKZF1
# Details: compound concentration: 5 uM; AraC concentration: 0.3 uM; overnight pretreatment + 4 days AraC
# Summary of the method: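 Nuclei were counted by imaging after Hoechst 33342 staining on day 5, in HEK293FT cells (300/well, 384-well) expressing only an engineered kinase construct. Compound at 5 μM went in 2 h after seeding, followed after overnight at 37 °C by a nucleoside suicide substrate at 0.3 μM plus medium for 4 days. Per plate, wells lacking suicide substrate defined 100% and those with substrate plus vehicle defined 0%.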
row,SMILES,relative growth in counter assay [%]
1,O=C(Nc1ccc(Br)cc1)c1cc(Br)cc(Br)c1O [tribomsalan],-2.64
2,C[C@H]1O[C@@H](O[C@H]2[C@@H](O)C[C@H](O[C@H]3[C@@H](O)C[C@H](O[C@H]4CC[C@@]5(C)[C@H](CC[C@@H]6[C@@H]5C[C@@H](O)[C@]5(C)C(c7coc(O)c7)CC[C@]65O)C4)O[C@@H]3C)O[C@@H]2C)C[C@H](O)[C@@H]1O (some centres undefined) [Digoxin],-34.1
3,COc1cc2cc(c1Cl)N(C)C(=O)C[C@H](OC(=O)C(C)C)[C@]1(C)O[C@H]1[C@H](C)[C@@H]1C[C@@](O)(NC(=O)O1)[C@H](OC)/C=C/C=C(\C)C2 [Ansamitocin P-3],-34.3
4,O=c1[nH]c2ccccc2n1CCCN1CCC(n2c(=O)[nH]c3cc(Cl)ccc32)CC1,-4.05
5,C[C@]12CCC3C(CC[C@]4(O)C[C@@H](O)CC[C@]34C=O)[C@@]1(O)CCC2C1=CC(=O)OC1 (some centres undefined) [Strophantidin],-32.9
6,O=C1/C(=C/c2ccccc2)C[C@@]2(O)C3Cc4ccc(O)c5c4[C@@]2(CCN3CC2CC2)[C@H]1O5,-34.5
7,Oc1cc(Cl)ccc1Oc1ccc(Cl)cc1Cl,-4.14
8,CO[C@H]1[C@H](O)[C@H](O[C@H]2CC[C@@]3(C=O)[C@H](CC[C@@H]4[C@@H]3CC[C@]3(C)[C@@H](C5=CC(=O)OC5)CC[C@]43O)C2)O[C@@H](C)[C@@H]1O [Peruvoside],-34.2
9,"O=[N+]([O-])c1ccc(Cl)c([N+](=O)[O-])c1 [2,4-dinitrochlorobenzene]",-34.1
